Screening results as filed in PubChem.
D1 antagonist: blocks dopamine activation of the human D1 receptor | P21728 | HEK293 TREx D1 cells, calcium flux, dopamine EC80; hits give low values | activity change, negative = inhibition, % at 10 µM | 360,000 tested, 3.2% active; in the data active = activity change below about -30%; also: % is scaled to controls: 0 for no effect and ±100 for the full control effect
Target sequence (P21728 whole entry, looked up): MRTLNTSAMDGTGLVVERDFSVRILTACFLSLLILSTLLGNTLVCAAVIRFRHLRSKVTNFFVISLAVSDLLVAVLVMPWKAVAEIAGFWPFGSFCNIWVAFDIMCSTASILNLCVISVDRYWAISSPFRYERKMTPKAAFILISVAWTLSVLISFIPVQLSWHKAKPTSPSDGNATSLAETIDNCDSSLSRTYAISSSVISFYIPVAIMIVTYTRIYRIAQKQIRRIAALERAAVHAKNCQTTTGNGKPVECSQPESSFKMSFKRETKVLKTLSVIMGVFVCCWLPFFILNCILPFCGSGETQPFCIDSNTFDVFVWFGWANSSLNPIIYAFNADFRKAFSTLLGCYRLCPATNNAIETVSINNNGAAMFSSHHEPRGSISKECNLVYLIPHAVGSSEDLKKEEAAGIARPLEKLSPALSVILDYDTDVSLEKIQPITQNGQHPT
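Compound effects on dopamine-evoked calcium signalling were measured in tetracycline-induced HEK293 Trex D1 cells. Dopamine at EC80 followed a 180 s compound pre-read, and fluorescence was tracked kinetically for 180 s more.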
D1 ag: human D1 receptor agonism. 360,000 tested, 1% active. HEK293 T-REx D1 cells, calcium flux, agonist mode. P21728. AID 504660. activation, % at 2 µM; also: 0% is about no effect
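Inducible HEK293 T-REx D1 cells, force-coupled to calcium signalling, were plated at 4000 cells/well with tetracycline and held overnight at 30 C. After no-wash calcium dye loading, compound-evoked calcium rise over 180 s flagged agonists.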
D1 PAM: human D1 dopamine receptor positive modulation | P21728 | HEK293 TREx D1 cells, calcium flux, dopamine EC20 potentiation | AID 504651 | 360,000 tested, 0.036% active | potentiation, % at 10 µM; in the data active = potentiation above about 30%; also: 0% is about no effect
TRHR ag: agonists of human TRH receptor; P34981; activation, % at 2 µM; 360,000 tested, 0.18% active; TRHR cells, calcium flux fluo-8, FDSS agonist mode; AID 493084; also: 0% is about no effect
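Read-out: compound-evoked intracellular calcium rise in TRHR cells, fluo-8 dye, kinetic FDSS fluorescence at 1 s/cycle following a 10-cycle baseline. Cells cultured overnight before dye loading (30 min–1.5 h, RT).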
TRHR enhancer: allosterically enhances the human TRH receptor. 360,000 tested, 0.66% active. P34981. enhancement, % at 2 µM. TRHR cells, fluo-8 calcium fluorescence, EC20 TRH enhancement. AID 493056; in the data active = enhancement above about 30%; also: 0% is about no effect
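Enhancer read-out: after compound pinning and an initial kinetic agonist-mode read, an EC20 of TRH (10 nM final) was injected and fluo-8 calcium signal (Ex 480/Em 530) followed at 1 s/cycle for 100 cycles in TRHR-expressing cells.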
* hit, by the source's call; . = not tested or not shown; ! = not confirmed by another sample. An excerpt weighted towards active compounds, which were near 4.6% of everything screened. Rule as the data show it, unless noted: active = activation above about 30%; inactive = the rest.

SMILES	D1 antagonist	D1 ag	D1 PAM	TRHR ag	TRHR enhancer
C[C@@]12CCC=C[C@H]1[C@H](c1ccc3ccccc3c1Br)N(Cc1ccccc1)C2=O	-3.9	2.2	-9.9	0.8	-2.9
Cc1ccc(-c2nnn(CC(=O)N(c3ccccc3F)C(CC(C)C)C(=O)NCC3CCCO3)n2)cc1 (stereo unspecified)	-37.8*	0.5	-0.1	-0.2	11.4
CCOc1ccc(/C=N/NC(=O)c2ccccc2NC(=O)c2ccc(OC)cc2)cc1	-2.9	0.9	-7.0	1.2	-2.1
Cc1nnc(NC(=O)c2c(F)cccc2F)s1	-22.5	-2.3	-3.9	0.5	0.1
CC1CCN(C(=O)CC(NC(=O)c2ccccc2Cl)c2ccccc2)CC1 (stereo unspecified)	-20.0	-0.1	18.5	0.1	-0.7
c1ccc(CCCCN2CCN=C2Nc2ccccc2)cc1	3.5	5.3	1.4	0.2	31.7*
COc1ccc(NC(=O)Cn2ncc(Cl)c(Cl)c2=O)cc1S(=O)(=O)N1CCOCC1	-40.4*	0.0	-12.1	-1.6	0.2
CCCCCC(C(=O)O)C(C)CC(=O)NC1CCCCC1 (stereo unspecified)	-3.9	2.5	-0.3	-0.1	38.4*
COc1cccc(N2CCN(CC(=O)Nc3ccc(-n4cnnn4)cc3)CC2)c1	-20.0	1.5	-4.3	0.0	-11.9
COc1ccc(N2CCN(C(=O)c3cnn(-c4ccc(OC)cc4)c3C3CCN(C(=O)OC(C)(C)C)CC3)CC2)cc1	-30.6*	-0.2	-6.3	-1.0	3.6
O=[N+]([O-])c1cc(-c2ccc(/C=N/n3cnnc3)o2)ccc1Cl	-6.0	0.5	-4.3	0.3	-3.8
CCC(=O)NNc1nc2c(F)cc(F)cc2s1	-35.1*	4.0	-1.8	0.0	3.3
O=C(NC1CC1)c1cc2c(s1)-c1ccccc1OC2	-46.3*	0.0	-10.3	0.0	2.3
O=[N+]([O-])c1cn(-c2nc(-c3ccco3)cc(C(F)(F)F)n2)cn1	.	62.3*	-1.4	0.7	-2.9
Cc1ccc(Cl)cc1N1CCN(c2ncnc3onc(-c4ccc(F)cc4)c23)CC1	-35.8*	0.6	-6.5	2.7	-5.2
Cc1nn(C)cc1/C=N/NC(=O)C1(O)c2ccccc2-c2ccccc21	-34.4*	1.4	-6.1	0.9	-2.3
CCOc1ccccc1CN1CCC(CO)(CCOc2ccccc2)CC1	16.1	30.5*	-1.4	-0.3	5.3
CCCCC(=O)N/N=C/c1cc([N+](=O)[O-])ccc1N1CCOCC1	-1.0	-0.4	-1.9	-0.1	-1.9
O=C(CSc1nnnn1Cc1ccccc1)NC1CCCCC1	26.7	0.2	-1.1	0.5	-2.9
CC(C)(C)C1CCc2c(sc(NC(=O)Cn3nnc(-c4cccc(C(F)(F)F)c4)n3)c2C#N)C1 (stereo unspecified)	-4.9	-0.1	-2.2	0.9	0.1
Cc1cccc(Nc2nnc(-c3ccc(N4CCOCC4)c([N+](=O)[O-])c3)c3ccccc23)c1	-6.7	1.8	-3.8	-0.5	2.0
O=C1C(C=NCCCN2CCOCC2)=C(O)c2ccccc21	-36.9*	1.6	-8.1	0.1	0.7
COc1cc(/C=C2/CC/C(=C/c3ccc(O)c(OC)c3)C2=O)ccc1O	-8.1	78.3*	10.8	0.0	-5.2
COc1cccc(C(=O)C2CCCN(C(=O)CCc3scnc3C)C2)c1 (stereo unspecified)	-12.9	4.3	-3.0	1.4	-9.5
C(=N\NC1=NCCN1)/c1ccncc1	4.3	0.8	-5.7	-0.6	0.4
SMILES	D1 antagonist	D1 ag	D1 PAM	TRHR ag	TRHR enhancer
COc1cc(/C=N/N=C2\CC3CCC2(C)C3(C)C)ccc1O (stereo unspecified)	-59.9*	2.6	0.2	-0.4	0.0
CC(c1ccccc1)n1cc(C(=O)NCc2cccnc2)nn1 (stereo unspecified)	9.6	1.8	-9.3	0.4	15.0
COc1ccc(NC(=O)C2CCN(S(=O)(=O)c3c(C)noc3/C=C/N(C)C)CC2)cc1	-34.2*	0.7	-2.4	0.0	-4.8
CCOC(=O)c1nc(NCc2ccc(Cl)cc2)c2c(C)noc2n1	-48.9*	2.3	-1.1	-0.8	0.1
Cc1ccc(NC(=O)CSc2nc3ccccc3nc2Cc2ccccc2)c(C)c1	-3.8	3.6	0.3	0.0	-0.3
O=C(Nc1ccc2nc3n(c(=O)c2c1)CCCCC3)c1cc([N+](=O)[O-])ccc1F	-5.8	1.0	7.3	-1.3	2.0
COc1ccc(/C=N/N=C2\CC3CCC2(C)C3(C)C)cc1O (stereo unspecified)	5.6	2.7	-1.2	0.3	2.5
O=S(=O)(O)c1c(NS(=O)(=O)c2ccccc2)ccc2ccccc12	-35.9*	2.8	-6.8	1.6	5.3
COc1ccc(CN(C(=O)c2cc(=O)c3ccccc3o2)C2CCS(=O)(=O)C2)cc1OC (stereo unspecified)	-36.9*!	3.6	13.1	0.4	-3.0
Cc1ccc(Cn2nnc(C(=O)Nc3cc(C)ccc3C)c2N)cc1	3.6	40.3*	4.9	5.1	-0.6
O=C(Nc1ccc(C(=O)NCC2CCN(Cc3ccccc3F)CC2)cc1)C1=CSCCO1	3.3	3.8	-2.8	0.0	1.0
CCOC(=O)c1[nH]c(C)c(CCC(=O)NCc2ccc(C)cc2)c1C	6.1	0.5	-0.7	-0.1	1.1
Cc1ccc2c(=O)cc(C(=O)N(Cc3ccc(C(C)(C)C)cc3)C3CCS(=O)(=O)C3)oc2c1 (stereo unspecified)	-74.6*	0.2	-3.4	-0.2	-3.2
c1ccc(SCCN2CCc3ccccc3C2)cc1	-73.1*	1.5	-2.5	-1.3	14.7
Cc1ccc(C)c2[nH]c(=O)c(CN(CCN3CCCC3)C(=O)Nc3cccc(Cl)c3)cc12	-12.3	39.0*	-11.3	0.0	3.0
CC1(C)N([O-])C(c2ccccc2)=C[N+](=O)C1(C)C	-1.4	1.9	-8.0	-0.2	-2.8
O=C(CCN1C(=O)/C(=C/c2ccccc2Cl)SC1=S)NNC(=O)c1ccccc1O	-7.1	5.3	-1.4	-0.3	0.0
Cc1ccsc1C1C=C(c2cccc(Br)c2)Nc2ncnn21 (stereo unspecified)	7.1	42.7*	-0.6	24.0	-2.2
CC(=O)Nc1ccc(S(=O)(=O)N(C)C2CCN(C)CC2)cc1	-1.6	3.0	-2.3	0.5	-3.6
Cc1ccnc(NC(=O)CCC(=O)N(CC(=O)NC2CCCCC2)c2cccc(C)c2C)c1	-42.4*	0.8	-4.0	0.1	-4.4
CCOC(=O)c1cc(C(=O)OCC)c2ccccn2c1=O	-32.9*	0.9	-3.0	-0.1	-8.5
COc1ccc(-c2csc(NC(=O)c3cccc(N4C(=O)CCC4=O)c3)n2)cc1OC	-2.7	0.9	4.2	0.1	7.9
CN1CC(=O)N2C(c3ccc(Cl)cc3)c3[nH]c4ccccc4c3C[C@H]2C1=O (stereo partly specified)	10.1	3.4	2.1	1.4	14.5
Cc1noc(Cn2c(=O)c3ccccc3n(CC(=O)Nc3cc(Cl)ccc3C)c2=O)n1	-2.5	-1.2	-2.6	0.0	5.8
CC(C)NC(=S)NC(=O)/C=C/c1ccc(F)cc1	-81.0*	1.8	-12.1	0.8	0.8
